Cav32 inh: inhibitors of human Cav3.2 T-type calcium channel | O95180 | Cav3.2-expressing cells, Fluo-4 calcium fluorescence FDSS; active compounds read low | B-score at 10 µM | actives 4% (n = 100,000);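 active = single-dose well whose peak fluorescence ratio is a statistical outlier from its plate by either plate-standardised score or position-corrected B-score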
CYP2C19 act: cytochrome P450 2C19 (human) activation | 96,000 tested, under 10 active | activation factor at 5 µM | P33261 | AID 1025 | recombinant CYP2C19, luciferin-H EGE luminescence; active compounds read high; 0 = fully inhibited enzyme, 1 = untreated enzyme;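 active = activation factor of at least 2 at 5 µM in the primary screen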
CYP2C19 inh: human CYP2C19 inhibition; P33261; CYP2C19 Supersomes, luciferin-H EGE luminescence, 30 min; inhibition, % at 5 µM; actives 21% (n = 96,000); AID 778;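 active = CYP2C19 inhibition above a set limit at 5 µM in the primary screen, cut at about 50% in these data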
CYP2C9 act: activators of human CYP2C9; P11712; recombinant CYP2C9, luciferin-H conversion, luminescence; active compounds read high; factor 1 = untreated enzyme, 0 = blocked; activation factor at 5 µM; actives 1.4% (n = 96,000);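 active = activation factor of 2 or more for CYP2C9 at a 5 µM dose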
CYP2C9 inhib: inhibitors of human CYP2C9 | actives 20% (n = 96,000) | CYP2C9 Supersomes, luciferin-H conversion, luminescence | inhibition, % at 5 µM | P11712;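 active = blocking of liver enzyme CYP2C9 beyond about 50% at 5 µM, limit read from the data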
Pyk2 oligo antag: blocks oligomerization of human Pyk2 in cells; z-score (the deposit names both 25 µM and 10 µM); Q293 cells, Pyk2 FERM NanoBiT luminescence; active compounds read low; actives 0.83% (n = 99,000);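 active = Z-score of -3 or lower, scaled per plate to the spread of control and sample wells; inactive = z-score above -3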;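 also: negative z-score means lost luminescence so less FERM oligomerization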
Of the large screens only hits and unclear results are named; the others gave an inactive call. Rows were chosen to be rich in hits. Some 27% of all compounds tested hit in one or more screens of this group.

Nc1nc(CSCc2ccccc2)nc(N2CCOCC2)n1	CYP2C19 inh 91.8
CC(=O)c1cc(CC=C(C)C)c(O)cc1O	CYP2C9 inhib 79.8
COc1ccc(S(=O)(=O)Nc2nnc(C(C)C)s2)cc1	none
O=S(=O)(NCC(c1cccnc1)N1CCN(c2ccccc2)CC1)c1cc(F)ccc1F (centres undefined)	none
Nc1ccccc1C#Cc1ccccc1	CYP2C19 inh 52.6 (no result: Pyk2 oligo antag)
CS(=O)(=O)c1ccc2nc(NC(=O)C3COc4ccccc4O3)sc2c1 (centres undefined)	CYP2C9 inhib 76
Cc1cc(C)cc(N2C(=O)CC(n3ccnc3)C2=O)c1 (centres undefined)	none
O=C(NCCCn1ccnc1)c1ccc(Br)c(S(=O)(=O)N2CCOCC2)c1	CYP2C19 inh 53, CYP2C9 inhib 95
COc1ccccc1N1CCN(C(=O)c2sc3nc(-c4ccccc4)cn3c2C)CC1	CYP2C9 inhib 80.5
COCCNC(=O)c1ccccc1NC(=O)c1ccccc1N(C)S(C)(=O)=O	none (no result: Cav32 inh, CYP2C19 act, CYP2C19 inh, CYP2C9 act, CYP2C9 inhib)
CCN(CCO)C(=O)CC(c1ccccc1)c1cc(Br)ccc1O (centres undefined)	none (no result: CYP2C19 act, CYP2C19 inh, CYP2C9 act, CYP2C9 inhib)
CN1CCN(c2ncccc2S(=O)(=O)N2CCCCC2)CC1	none (no result: CYP2C19 act, CYP2C19 inh, CYP2C9 act, CYP2C9 inhib)
CCOC(=O)N1CCC(NC(=O)CC(NS(=O)(=O)c2ccc(Cl)cc2)c2ccco2)CC1 (centres undefined)	CYP2C19 inh 60, CYP2C9 inhib 54 (no result: Cav32 inh)
CCC(C)(C)n1nnnc1C(c1ccc(C)cc1)N1CCN(Cc2cccnc2)CC1 (centres undefined)	none
COc1ccc(Cl)cc1C(=O)Nc1ccc(S(=O)(=O)N2CCCC2)cc1	none (no result: Cav32 inh)
Cc1ccc(OCc2nnc(SCC(=O)N3CCc4ccccc43)n2C)cc1	none (no result: CYP2C19 act, CYP2C19 inh, CYP2C9 act, CYP2C9 inhib)
O=C(O)c1cnn(-c2ccccc2)c1-n1cccc1	none (no result: CYP2C19 act, CYP2C19 inh, CYP2C9 act, CYP2C9 inhib, Pyk2 oligo antag)
COc1ccc(-n2c(SCC#N)nc3ccccc3c2=O)cc1	CYP2C9 inhib 68.1
c1ccc(-c2nnc3ccc(N4CCCC4)nn23)cc1	none (no result: Pyk2 oligo antag)
O=C(Nc1sc2c(c1C(=O)O)CCC2)c1cccs1	CYP2C19 inh 84.8, CYP2C9 inhib 69.7 (no result: Cav32 inh)
COc1cccc(-n2nnnc2SCC(=O)c2cc(OC)ccc2OC)c1	none (no result: Pyk2 oligo antag)
O=S(=O)(NCCSCc1ccc(Cl)c(Cl)c1)c1ccc2c(c1)OCCO2	none (no result: CYP2C19 act, CYP2C19 inh, CYP2C9 act, CYP2C9 inhib)
COC(=O)C1=C(C)N(CCCC(=O)O)C(=O)NC1c1ccccc1Cl (centres undefined)	none (no result: CYP2C19 act, CYP2C19 inh, CYP2C9 act, CYP2C9 inhib, Pyk2 oligo antag)
CCOC(=O)c1cc2c(nc1N)CC(C)(C)OC2	none (no result: CYP2C19 act, CYP2C19 inh, CYP2C9 act, CYP2C9 inhib)
O=C(c1ccc(-c2ccccc2)cc1)N1CCN(Cc2ccccn2)CC1	none
CCCn1c(=O)[nH]c2ccccc21	none
O=C(CSc1nc2ccccc2o1)NC(=O)NCc1ccco1	CYP2C19 inh 51
O=C(COc1ccccc1)n1nc(-c2ccc(Cl)cc2)nc1NCc1ccco1	CYP2C19 inh 69.1, CYP2C9 inhib 55.1
CCN(CC)S(=O)(=O)c1ccc(Cc2ncc(C(F)(F)F)cc2Cl)s1	Cav32 inh -3.7, CYP2C19 inh 83, CYP2C9 inhib 59
Cc1ccc(Nc2cc(-n3cccn3)ncn2)c(C)c1	CYP2C19 inh 61
CN1CCN(CCC(=O)Nc2ccc(OCc3ccccc3)cc2)CC1	none
O=C1CCCC2=C1C1(CCCC1)N=C(Nc1nc3ccccc3s1)N2	none
Cc1cccc(NC(=O)c2cccc(NS(=O)(=O)c3ccc(Cl)cc3)c2)c1	Cav32 inh -9.6, CYP2C19 inh 99, CYP2C9 inhib 97
O=C(CSc1nnc([C@@H]2CCCN2)o1)c1ccc(Cl)cc1	CYP2C19 inh 98
CCCOP(=O)(OCCC)C(Nc1ccc(C(C)C)cc1)c1ccc([N+](=O)[O-])cc1 (centres undefined)	none (no result: Cav32 inh)

Screening data deposited in PubChem BioAssay by several laboratories.
